From the supplement of paper PMC6555819

Legend:
Assay in all cases: PBM binding z-score (relative to random genomic background probes); higher = stronger binding; sequences stand for … in GC…GCGATTGACAGCGTAGAATGAAGG
[1] = system: FXR:RXRa (NR concentration 270 nM, RXRa partner concentration 90 nM)
In short: (§1)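 Ligand-free nuclear receptor dimers were bound for 1 h to custom Agilent 4×180K protein-binding microarrays. Detection used antibodies against each partner (one per run). Binding z-scores rest on regression-normalized fluorescence, with random background probes as the reference.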

[2] = system: LXRa:RXRa (NR concentration 270 nM, RXRa partner concentration 90 nM)
In short: as §1

[3] = system: LXRa homodimer (NR concentration 270 nM)
In short: as §1

[4] = system: LXRb:RXRa (NR concentration 270 nM, RXRa partner concentration 90 nM)
In short: as §1

[5] = system: LXRb homodimer (NR concentration 270 nM)
In short: as §1

[6] = system: PPARa:RXRa (NR concentration 270 nM, RXRa partner concentration 90 nM)
In short: as §1

[7] = system: PPARg:RXRa (NR concentration 180 nM, RXRa partner concentration 90 nM)
In short: as §1

[8] = system: PPARg:RXRa 270nM:90nM, anti-RXR (NR concentration 270 nM, RXRa partner concentration 90 nM)
In short: as §1

[9] = system: PPARg:RXRa 30nM:10nM, anti-RXR (NR concentration 30 nM, RXRa partner concentration 10 nM)
In short: as §1

[10] = system: PPARg:RXRa 90nM:30nM, anti-RXR (NR concentration 90 nM, RXRa partner concentration 30 nM)
In short: as §1

[11] = system: PPARg:RXRa DBDmut IVT, anti-RXR (DBD mutation: RXRa K156A/R161A, NR concentration 270 nM, RXRa partner concentration 90 nM)
In short: as §1

[12] = system: PPARg:RXRa IVT, anti-PPARg (NR concentration 270 nM, RXRa partner concentration 90 nM)
In short: as §1

[13] = system: PPARg DBDmut:RXRa IVT, anti-PPARg (DBD mutation: PPARg1 K132A/R137A, NR concentration 270 nM, RXRa partner concentration 90 nM)
In short: as §1

[14] = system: PPARg DBDmut IVT, anti-PPARg (DBD mutation: PPARg1 K132A/R137A, NR concentration 270 nM)
In short: as §1

[15] = system: PPARg homodimer (NR concentration 180 nM)
In short: as §1

[16] = system: PXR:RXRa (NR concentration 270 nM, RXRa partner concentration 90 nM)
In short: as §1

[17] = system: PXR homodimer (NR concentration 270 nM)
In short: as §1

[18] = system: RARa:RXR (NR concentration 270 nM, RXRa partner concentration 90 nM)
In short: as §1

[19] = system: RARa homodimer (NR concentration 270 nM)
In short: as §1

[20] = system: RARb:RXRa (NR concentration 270 nM, RXRa partner concentration 90 nM)
In short: as §1

Row | Sequence | PBM binding z-score [1] | PBM binding z-score [2] | PBM binding z-score [3] | PBM binding z-score [4] | PBM binding z-score [5] | PBM binding z-score [6] | PBM binding z-score [7] | PBM binding z-score [8] | PBM binding z-score [9] | PBM binding z-score [10] | PBM binding z-score [11] | PBM binding z-score [12] | PBM binding z-score [13] | PBM binding z-score [14] | PBM binding z-score [15] | PBM binding z-score [16] | PBM binding z-score [17] | PBM binding z-score [18] | PBM binding z-score [19] | PBM binding z-score [20]
1 | GCGATTAGTTGAAAGGGCAACCGAATGATTCTCG | 0.286 | 0.514 | -0.112 | 0.595 | -0.521 | 1.88 | 1.74 | 3.51 | 1.24 | 2.72 | 0.242 | 0.29 | -0.291 | -0.4 | 0.619 | 0.575 | 0.0647 | 1.43 | -0.197 | 1.87
2 | ATATGTAGGTTAAGGGTCATTCATGTTGGTTCGC | 5.05 | 4.86 | 3.12 | 4.48 | 1.33 | 6.66 | 11.6 | 9.59 | 9.79 | 10.5 | 7.75 | 8.04 | 2.47 | 1.44 | 3.15 | 4.77 | 1.38 | 5.63 | 2.15 | 3.6
3 | CCTTCTGGGCCAAAGGTCATTGATTCCAATGCTC | 4.88 | 5.18 | 4.15 | 5 | 1.15 | 6.61 | 11.3 | 10.2 | 10.6 | 11.4 | 5.17 | 6.5 | 0.508 | 0.533 | 2.95 | 5.52 | 1.51 | 6.29 | 0.576 | 4.44
4 | CGTCGAAGGTCATAGGAGGTCAGTGAAGACAGAT | 7.63 | 7.68 | 5.14 | 6.27 | 0.859 | 5.98 | 5.54 | 6.05 | 3.04 | 4.92 | 3.11 | 4.45 | -0.37 | -0.169 | 4.08 | 6.79 | 3.47 | 5.95 | 2.11 | 5.41
5 | GCTAGCAGGCCATTTGGGTCACTTAATGACGGGC | 0.0717 | -0.185 | -0.464 | -0.142 | -0.905 | 1.16 | 0.67 | 0.681 | -0.515 | 0.00792 | 1.56 | 1.89 | -0.44 | -0.938 | -0.528 | 0.407 | -0.077 | 0.758 | -1.06 | 1.3
6 | TCATATAGGTAAAGGTGAAAGTAGAACGATATGA | 1.05 | 1.4 | -0.101 | 1.28 | 0.0204 | 3.29 | 4.62 | 4.54 | 4.45 | 4.86 | 4.02 | 4.56 | 2.33 | 2.14 | 1.55 | 1.08 | -0.104 | 1.42 | 0.341 | 2.02
7 | CGTCCAAGGTCAAGGTCAGTGAGAGAGACTCGAA | 7.65 | 5.63 | 1.24 | 4.59 | 0.615 | 6.05 | 6.16 | 6.13 | 2.58 | 4.79 | 3.51 | 4.84 | 1.23 | 2.41 | 3.47 | 4.79 | 1.08 | 5.05 | 1.59 | 5.69
8 | TCATATAGGTAAACAAGTGAAAGTCCGTAAGTTA | 1.87 | 1.33 | 0.256 | 1.17 | 0.297 | 1.58 | 1.4 | 2.55 | 4.08 | 2.98 | 3.94 | 2.87 | 1.04 | 0.969 | 0.811 | 0.871 | 0.525 | 0.876 | 1.3 | 0.893
9 | GGACCGAGGGCATTCGAGTTGATAGCATGGCGAT | 1.26 | 1.86 | -0.0835 | 0.133 | -1.34 | 0.952 | 0.4 | 0.0586 | -0.851 | -0.483 | 0.308 | 0.267 | -0.812 | -0.98 | -0.223 | 4.17 | 1.3 | 0.835 | -0.77 | 1.88
10 | TCATATATGTAAAGGTGAAAGTCGAACGATATGA | 0.775 | 1.41 | -0.143 | 1.2 | -0.14 | 2.68 | 2.6 | 3.13 | 3.73 | 3.47 | 1.83 | 1.99 | 1.26 | 0.868 | 0.62 | 0.981 | -0.319 | 1.78 | 0.741 | 1.96
11 | CCTATTAGTTGACCATAAGGGCAACCAAAGCTCG | 1.06 | 0.507 | 0.675 | 0.965 | 0.552 | 0.948 | 0.604 | 0.461 | 0.262 | 0.51 | 0.357 | 0.63 | 0.3 | 0.552 | 1.72 | 1.18 | 1 | 1.47 | 2.44 | 1.62
12 | CCTACTGCGCCATTCAGAGGTCATTGATCATATG | 3.32 | 4.74 | 7.35 | 4.35 | 1.54 | 3.8 | 0.615 | 1.89 | 0.275 | 0.91 | 0.443 | 1.07 | 0.596 | 0.708 | 2.61 | 4.86 | 2.44 | 4.54 | 1.18 | 3.05
13 | CGTGAAAGTTCAAGGTAACGTAACAGAAAGCAGC | 5.94 | 5.62 | 2.82 | 3.12 | 0.85 | 4.54 | 3.2 | 4.01 | 1.51 | 3.03 | 0.31 | 1.59 | 1.08 | 0.978 | 2.81 | 4.03 | 2.44 | 3.46 | 0.962 | 4.93
14 | CCTAGTTGGTCAAGGTCACACACGCTATAGGTAC | 4.71 | 4.18 | 2.66 | 3.92 | 1.23 | 4.33 | 3.35 | 3.96 | 1.66 | 3.2 | 2.68 | 3.52 | 0.555 | 1.3 | 4.56 | 4.41 | 2.97 | 4.88 | 4.38 | 4.17
15 | CCAGACAGGTCAGAAGGTAACTCAGCCTCGATTA | 2.82 | 2.29 | 0.142 | 1.7 | -0.0467 | 3.15 | 1.84 | 2.26 | 0.435 | 1.4 | 1.41 | 1.15 | -0.393 | -1.03 | 2.19 | 1.21 | 0.153 | 2.1 | 0.911 | 3.49
